Assay outcomes from PubChem.
Many of the other results were omitted from the sample, so hits are more common in it than they were.
Pf Dd2 inh – Plasmodium falciparum Dd2 growth inhibition | AID 1347417 | P. falciparum Dd2 growth, SYBR Green, 72 h | 120,000 tested, 4.3% active | Potency, µM (doses to about 28.9 µM), hits mostly inhibitors; active = well fitted inhibition curve with a large enough effect; note: nearly all actives have a fitted effect of over 65% in size
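Infected erythrocytes (Dd2, 0.3% parasitemia, 2.5% hematocrit final) are added to compound in RPMI-1640/Albumax II medium, grown 72 h at 37C in low oxygen, then lysed with saponin/Triton-X containing SYBR Green and read by fluorescence.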
Each line names hits and unclear results; the compound was inactive in the other large screens.

Cn1ccnc1CNCC1(COc2cnccn2)C[C@@H](O)[C@@H](O)C1 (stereo not given in full)	none
O=C(CC1CCCC1)NC1CCCN(c2cc(N3CCCC3)ncn2)C1 (stereo not given)	none
O=C1COCC2(CN1)CN(Cc1ccc3c(c1)CCO3)C2	none
O=C(O)[C@@H]1CN(Cc2ccccc2)C[C@@H]1C(=O)N1CCN(c2ccccn2)CC1	none
O=C1NC(=NC2CCCCC2)C2(CCN([S+](=O)([O-])c3ccccc3)CC2)N1c1cccnc1	none
CCOc1ccc(C(=O)Nc2ccc3nc(Nc4cccc(C(F)(F)F)c4)cc(C)c3c2)cc1OCC	Pf Dd2 inh 3.2µM
COc1ccccc1NC(=O)NC1CC(=O)N(Cc2cccc(F)c2)C1 (stereo not given)	none
Cc1noc(CC2CCN(C(=O)C(C)Oc3ccc4ccccc4c3)CC2)n1 (stereo not given)	none
CC(C)S(=O)(=O)N1CCC(OC2CCN(Cc3cccnc3)CC2)CC1	none
Cc1ccccc1Nc1nc(-c2cccc(Cl)c2)c2c(n1)-c1ccccc1OC2	none
C[S+](=O)([O-])c1ccc(-c2nc(C(=O)NCc3ccc(F)cc3)n3ccncc23)cc1	Pf Dd2 inh 11µM
O=C(Nc1ccc2c(c1)CCC2)c1cc2n(n1)CC(c1ccc(Cl)cc1)OC2 (stereo not given)	none
COc1ccc(CN2CC(Oc3ccc(F)cc3C)C2)cc1	Pf Dd2 inh 11.2µM
O=C1CCC2(CCN(C(=O)c3cnccn3)CC2)CN1CC1CCCO1 (stereo not given)	none
CCOc1cc(=O)n2c(c1C(=O)Nc1cccc(C(F)(F)F)c1)CCCC2	none
COc1cccc([C@@H]2CN(CC3CCOCC3)C[C@H]2C(=O)O)c1OC	none
COc1ccc(F)cc1C(=O)N1CC[C@@H]2[C@@H](CCC(=O)N2CCN)C1	none
CCOC(=O)c1c(C)sc(-c2c(-c3ccc4c(c3)OCCO4)[nH]c3c2c(=O)n(C)c(=O)n3C)c1O	Pf Dd2 inh 8.91µM
COc1ccc(CN(C(=O)Nc2cccc(OC)c2)C2CCN(C(C)=O)CC2)cc1	none
COCc1nc(C2CCCN(C(=O)c3nccn3C)C2)no1 (stereo not given)	none
CCNC(=O)N1CCCC1C(=O)Nc1ccccc1-c1ccc(OC)cc1 (stereo not given)	none
O=C(c1ccncc1)N1CCC(N2C(=O)C3(CCCCC3)C2c2ccncc2)CC1 (stereo not given)	none
CCn1ncc(CN2CCCN(S(C)(=O)=O)C(c3ccccc3)CC(=O)NCC2)c1C (stereo not given)	none
O=C(N[C@@H]1C[C@H](Cn2cc(C3CC3)nn2)[C@@H](O)[C@H]1O)c1ccc2c(c1)OCO2	none
Cc1cccc(C(=O)N2C[C@@H](F)C[C@H]2C(=O)N2CCc3ccccc3C2)c1	none
COc1ccccc1CNC(=O)C1CCCN(Cc2cccnc2)CCC(=O)NCC1 (stereo not given)	none
CCS(=O)(=O)Nc1ccc(C2(C(=O)NCc3cccc(C)c3)CCC2)cc1	none
Cc1ccsc1-c1[nH]nc2ncc(-c3cccnc3)nc12	none
CCCn1cc(-c2ccncc2)cc1C(=O)NC(C)c1ccc(OC)cc1 (stereo not given)	Pf Dd2 inh 7.9µM
Cc1cc(CN2CCN(c3cccc(C)c3C)CC2)cs1	none
CN1CCC(CN2CCC3(CC2)COCCN3C(=O)c2ccccc2)CC1	none
C=CCCC(CN1CCSCC1)Oc1ccc(C#N)cn1 (stereo not given)	none
CNc1ccc(-c2noc([C@@H]3CCCN3Cc3cccc(OC)c3)n2)cn1	none
COCC(=O)Nc1ccc([C@H]2OCC(=O)N(Cc3cccnc3)[C@@H]2CO)cc1	none
Cc1noc(C)c1CC(=O)N1CCCCCCNC(=O)CC1	none
O=C(Cc1ccsc1)Nc1ccc2c(N3CCCC3)ncnc2c1	Pf Dd2 inh 5.01µM
COCCNC(=O)CCc1c(C)nn(-c2ccccc2)c1Oc1ccc(F)cc1F	none
O=C(c1ccccn1)N1CCCN(c2cc(-c3ccc(Cl)cc3)[nH]n2)CC1	none
Cc1cccc(C)c1-c1nc(C(=O)NCc2cccnc2)n2ccccc12	none
CC(=O)c1sc2c(c1C)c(=O)n(-c1ccc(Cl)cc1)c(=O)n2Cc1cc(=O)n2cc(Cl)ccc2n1	Pf Dd2 inh 1.3µM
O=C(NCc1ccncc1)c1cc2n(n1)CC(c1ccc(Br)cc1)OC2 (stereo not given)	none
Clc1ccccc1C1(c2ccnc(CC3CC3)n2)CCNCC1	Pf Dd2 inh 5µM
Cc1cccc(-c2ccccc2C(=O)N2CCC3(CCCN(C)C3=O)C2)c1 (stereo not given)	none
CN1CC(=O)N(c2ccccc2)Cc2c1ncnc2N1CCC(O)CC1	none
O=C([C@@H]1COCC(=O)N1Cc1ccccc1)N1CCN(Cc2ccc3c(c2)OCO3)CC1	none
Cc1ccc(C)c(S(=O)(=O)N2CCN(C3CCN(Cc4cccnc4)C3=O)CC2)c1 (stereo not given)	none
O=C(Cc1ccsc1)N1CCC2(CC1)CN(c1ccncn1)CC2CO (stereo not given)	none
O=C(NC1CC1)c1ccccc1OCC1CCCN(Cc2ccc(Br)o2)C1 (stereo not given)	none
CCN1c2cc(C(=O)Nc3ccc(C(F)(F)F)cc3)ccc2C(=O)N2CCCC21 (stereo not given)	none
CCCCOc1ccc(C(=O)N2CCC[C@H]2c2nc(-c3ccc(OC)cc3)no2)cc1	Pf Dd2 inh 11µM
COC1CN(c2cccc(F)c2)C12CCN(C(=O)CC1CCCCC1)CC2 (stereo not given)	Pf Dd2 inh 8.91µM
O=C(NC1C[C@H]2CC[C@@H](C1)N2C(=O)Cc1ccccc1)c1ccncc1 (stereo not given in full)	none
COc1ccc(Cn2c3c(c(=O)n2Cc2ccccc2)CCN(Cc2cccc(O)c2)C3)cc1	none
CCc1ccc(Nc2ncnc3c2cnn3-c2cc(Cl)ccc2C)cc1	Pf Dd2 inh 10µM
c1cc2nc(C3CCN(C4CCCCC4)C3)[nH]c2cn1 (stereo not given)	none
CC1=C[C@@H](CNC2CCN(C)CC2)[C@H](C(C)C)C[C@H]1Cc1nc2ccc(F)cc2[nH]1	none
CCc1ccc(C2=C(C)C(N3CCC(C(=O)NCc4ccccc4)CC3)=NS2(=O)=O)cc1	none
O=C(c1ccccc1Cl)N1CCn2c(nnc2-c2ccccc2)C1	none
COc1cccc(-c2cc(C3CCN(C(=O)c4cc(C)ccc4C)CC3)[nH]n2)c1	none
Cc1cnc(C(=O)N[C@@H]2CN(C3CCOCC3)C[C@H]2CN(C)C)cn1	none
CCNC(=O)N[C@@H]1C=C[C@@H](c2c(C)nn(-c3ccc(OC)cc3)c2C)C1	Pf Dd2 inh 10µM
Cc1ccccc1C(=O)N1CCCN(c2nc3ncccc3o2)CC1	none
O=C(Cc1ccsc1)N1CCN(C(=O)c2nnn3c2COC(c2ccccc2)C3)CC1 (stereo not given)	none
Cc1nonc1C1CCCN1C(=O)c1cn(Cc2ccccc2F)nn1 (stereo not given)	none
COc1ccc(C(=O)N2CC(Oc3ccc(F)cc3F)C2)cc1	none
CCc1ccc(S(=O)(=O)c2cn(CC(=O)Nc3cccc(C)c3)c3ccc(Cl)cc3c2=O)cc1	none
CCCS(=O)(=O)N1CCCC1c1noc(CCC(=O)N2CCN(C)CC2)n1 (stereo not given)	none
Nc1ccc(-c2ccc(OCCn3ccnc3)cc2)cn1	none
COc1ccc(NC(=O)c2sc3nc4c(cc3c2N)CCCCCC4)cc1	none
CC(=O)Nc1ccc(NC(=O)c2ccc3c(c2)CCN3S(=O)(=O)c2ccc(C)cc2)cc1	none
Cc1ccc(-c2nc3n(n2)C(c2ccccc2C)C=C(c2ccc(Cl)cc2)N3)cc1 (stereo not given)	Pf Dd2 inh 5µM
COc1ccc(-n2nc(C3CCN(Cc4cccn4C)CC3)[nH]c2=O)cc1	Pf Dd2 inh 13µM
CN(C)c1ccc(-c2noc([C@@H]3CCCN3C3CCOCC3)n2)cn1	none
Cc1ccc(C(=O)c2cn(Cc3ccccc3)c3cc4c(cc3c2=O)OCCO4)cc1	none
COc1ccc2[nH]c3c(c2c1)CCNC31CCN(C(=O)COc2ccc(F)cc2)CC1	none
